Experimental data: PubChem BioAssay AID463173 (ICCB-Longwood Screening Facility, Harvard Medical School, 2010)
About 4,300 (8.3%) of roughly 52,000 compounds were called active. Shown is part of a subset that was picked to be rich in actives. A number with no mark means an inactive call. Cut-off read from the data, not from the text of the source: active = survival mostly below about 52% (no sharp cut-off); inactive = mostly above about 56%.

What follows are compounds tested on DeltatarO mutant (assay: S. aureus survival, RN4220 and DeltatarO strains – OD600, teichoic acid synthesis inhibitors, primary screen (AID 463173)). Settings: S. aureus RN4220 wild type/DeltatarO growth, OD600, 18 h, active compounds read low, screened at 18.75 µg/mL (by protocol).
`CCn1cc(C(=O)N2CCN(c3ccccc3F)CC2)c(=O)c2cc(S(=O)(=O)N(C)C3CCCCC3)ccc21` was tested, and the survival was 79%. For `O=C(NCc1cccnc1)c1nn(-c2ccc(F)cc2)nc1CO`, the survival was 111%. With `Cc1ccc(-c2cc(-c3ccc4c(c3)NC(=O)CO4)nc3c2COc2ccc(C)cc2-3)cc1` the survival was 96%. In the case of `CCOC(=O)c1cccc(NC(=O)Cn2c(CC(=O)N3CCCC3)nc3ccccc32)c1`, the survival is reported as 83%. `CC(=O)c1cccc(NC(=O)c2cc(-c3ccc4c(c3)OCCO4)on2)c1` was tested, and the survival was 45% (active). In the case of `CCOC(=O)c1c(NC(=O)c2cc(=O)c3cc(C)cc(C)c3o2)sc(C)c1C`, the survival is reported as 48% (active). With `CC(C)(C)OC(=O)N1CCC(c2c(C(=O)N3CCN(c4ncccn4)CC3)cnn2-c2ccc(F)cc2)CC1` the survival was 17% (active). For `CC(C)c1ccccc1NC(=O)C(Cc1c[nH]c2ccccc12)NC(=O)OC(C)(C)C` (centres undefined), the survival was 162%. With `Cc1c(Cl)cccc1NC(=O)c1ccc2snnc2c1` the survival was 126%. For `CCOc1ccc(NC(=O)CSc2nc3c(oc4ccccc43)c(=O)n2-c2ccccc2C)cc1`, the survival was 79%. For `Cc1ccc(C)c(Cn2nc(-c3cc(C)ccc3C)ccc2=O)c1`, the survival was 44%. With `Cn1nccc1C(=O)NCc1ccc2c(c1)CCN2C(=O)c1ccccc1` the survival was 90%. `CNC(=O)c1ccc(CSc2nc3cccnc3n2Cc2cccc(F)c2)cc1` was tested, and the survival was 118%. `CC(C)c1ccc(-c2noc(C3CCCN(C(=O)c4ccccc4)C3)n2)cc1` (centres undefined) showed a survival of 86%. With `O=C(O)c1ccc(NC(=O)c2ccc(Cl)c(S(=O)(=O)N3CCCCCC3)c2)cc1` the survival was 131%. Compound `CSc1ccc(CCNC(=O)c2cc3c(-c4ccccc4F)nn(C)c3s2)cc1` has a survival of 55%. Compound `Cc1cccc(OCCSc2nc3ccc(NC(=O)COc4ccccc4)cc3s2)c1` has a survival of 78%. Compound `CCOc1ccccc1CNC(=O)c1ccc(Cn2c(SCc3ccccc3)nc3cccnc32)cc1` has a survival of 74%. With `CCOC(=O)Cn1c(=O)c2c(nc(N3CCOCC3)n2Cc2ccccc2)n(C)c1=O` the survival was 43% (active). `COc1ccc(/C=C(\C#N)c2nc3ccccc3c(=O)[nH]2)cc1OC` showed a survival of 86%. In the case of `COc1cccc(C(c2sc3nc(-c4ccco4)nn3c2O)N2CCC(C)CC2)c1` (centres undefined), the survival is reported as 78%. `Cc1ccc(S(=O)(=O)N2CCN(S(=O)(=O)c3ccc(C)cc3)CC2)cc1` gave a survival of 96%. Compound `COc1ccc(CNC(=O)c2cccc(-n3cnc4cccnc43)c2C)cc1` has a survival of 90%. Work on `CCCOC(=O)c1ccc(Cn2nnc3sc4c(c3c2=O)CCC(C)C4)cc1` (centres undefined) yielded a survival of 79%. For `O=C(O)CCn1c(=O)c2cccn2c2cccnc21`, the survival was 98%. With `CCOC(=O)c1cc(-c2ccc(C)cc2)n(CCC(=O)Nc2ccc(OC)c(OC)c2)c1C` the survival was 52% (active). In the case of `CCN(CC)CCNc1ncnc2c1cnn2-c1cc(Cl)ccc1C`, the survival is reported as 77%. Work on `CCOc1ccccc1N(CC)C(=O)c1cc2c(=O)[nH]c3ccc(C)cc3c2s1` yielded a survival of 74%. `Cc1oc(-c2ccccc2F)nc1CS(=O)(=O)CC(=O)N1CCN(c2ccc(Cl)cc2)CC1` was tested, and the survival was 43% (active). `CC(=O)N1CCc2cc(CNC(=O)Cc3ccc(F)cc3)ccc21` gave a survival of 94%. In the case of `CC(C)Oc1ccc(CNC(=O)c2ccc(NC(=O)N3CCSc4ncccc43)cc2)cc1`, the survival is reported as 6% (active). Compound `COc1ccc(NC(=O)Cn2c(=O)n(-c3ccc(OC)cc3)c(=O)c3ccc(C(=O)NCc4ccc(C)cc4)cc32)cc1` has a survival of 77%. Work on `Cn1cc(S(=O)(=O)c2cccc(Cl)c2)c(=O)c2cc(F)c(N3CCN(c4ccc(F)cc4)CC3)cc21` yielded a survival of 70%. Compound `CCN(c1ccccc1)S(=O)(=O)c1ccc(NC(=O)c2cc(=O)c3ccc(C)c(C)c3o2)cc1` has a survival of 64%. `Cc1cc2c(cc1S(=O)(=O)NCc1ccccc1)OCC(=O)N2` showed a survival of 91%. With `CCc1ccccc1NC(=O)Cn1c(=O)n(Cc2ccccc2)c(=O)c2c(C)c(C(=O)N(C)C)sc21` the survival was 67%. `CCC(C)NC(=O)c1ccc2c(c1)N(Cc1ccccc1)C(=O)c1ccccc1S2` (centres undefined) was tested, and the survival was 92%. `CC(C)c1ccc(S(=O)(=O)Nc2cc3c(cc2NCc2ccccc2)n(C)c(=O)n3C)cc1` was tested, and the survival was 39% (active). For `COc1ccc(NC(=O)CN(c2cccc(C)c2C)S(=O)(=O)c2ccccc2)cc1OC`, the survival was 61%. For `COC(=O)c1ccc(C(=O)Nc2ccc(-c3nc4cc(NC(=O)c5ccc(C(=O)OC)cc5)ccc4o3)cc2)cc1`, the survival was 60%. `COc1ccc(C(=O)N2CC(=O)Nc3ccc(Br)cc3C2c2ccc(F)cc2)cc1OC` (centres undefined) gave a survival of 48%. With `CCOc1ccc2c(c1)c(=O)c(C(=O)c1ccccc1)cn2Cc1ccccc1` the survival was 87%. `Cc1cc(C(=O)Nc2ccccc2C(=O)O)c(C)o1` gave a survival of 66%. In the case of `O=C(Cn1nc2c(cc1=O)CCCC2)NCc1ccc(Cl)cc1`, the survival is reported as 115%. For `CC(C)(C)C(=O)CNS(=O)(=O)c1ccc(S(=O)(=O)NC2CCCCC2)cc1`, the survival was 79%. `COC(=O)c1sc2cccc(F)c2c1S(=O)(=O)N1CCN(c2ccc(F)cc2)CC1` showed a survival of 81%. `CCCNC(=O)C1CCN(C(=O)N2CC(C)Oc3ccccc32)CC1` (centres undefined) was tested, and the survival was 65%. `CN1C(=O)c2cccc3c(S(=O)(=O)Nc4cccc(C(=O)O)c4)ccc1c23` showed a survival of 74%. Compound `COc1cccc(NC(=O)CSCc2cc(=O)c3ccc(C)c(C)c3[nH]2)c1` has a survival of 74%. Compound `Cc1c(-c2nsc(NC(=O)c3ccccc3)n2)nnn1-c1ccc(C(F)(F)F)c(Cl)c1` has a survival of 86%. Compound `COc1ccc(Nc2nc(N)c3cc(OC)c(OC)cc3n2)cc1` has a survival of 87%. `O=S(=O)(NCc1nc2cccnc2n1Cc1ccccc1Cl)c1ccc(F)c(Cl)c1` gave a survival of 87%. With `COC(=O)Cn1c(SCCOc2ccccc2Cl)nc2ccccc21` the survival was 42% (active). Compound `Cc1ccc(-c2ccc(=O)n(CC(=O)Nc3ccc(F)c(Cl)c3)n2)cc1C` has a survival of 82%.
